Test results: PubChem BioAssay AID602410 (Johns Hopkins Ion Channel Center, 2012)
The campaign covered roughly 340,000 compounds. About 2,800 (0.82%) were called active.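 Rule for the calls: active = B-score under library mean minus 4 SD, starting fluorescence ratio at most library mean plus 5 SD; inactive = the rest.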 Only a selection was taken, and actives are over-represented in it overall.

The compounds below were run against Potassium channel subfamily K member 3 (Homo sapiens) (UniProt O14649) (assay: human KCNK3 channel inhibitors, primary screen, CHO cells, FluxOR thallium flux, B-score (AID 602410;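 for B-score: more negative B-score means stronger inhibition of thallium flux through KCNK3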)). Details: FluxOR fluorescence, at 10 µM; stronger effect = lower value.
Sequence of Potassium channel subfamily K member 3 (Homo sapiens) (O14649 whole entry, looked up): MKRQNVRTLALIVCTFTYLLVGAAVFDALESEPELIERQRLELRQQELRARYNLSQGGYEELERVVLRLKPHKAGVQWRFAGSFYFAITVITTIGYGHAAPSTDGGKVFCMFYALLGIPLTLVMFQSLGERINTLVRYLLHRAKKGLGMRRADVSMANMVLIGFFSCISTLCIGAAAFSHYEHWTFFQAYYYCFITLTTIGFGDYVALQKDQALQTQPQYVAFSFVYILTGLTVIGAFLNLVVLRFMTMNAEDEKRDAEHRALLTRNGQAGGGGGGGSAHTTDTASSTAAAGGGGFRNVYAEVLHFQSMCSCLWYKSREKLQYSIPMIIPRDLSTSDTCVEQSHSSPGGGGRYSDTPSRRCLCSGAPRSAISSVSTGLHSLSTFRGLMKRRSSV

SMILES	B-score
COc1ccc2sc(-c3ccc(N(C)C)cc3)c(C#CCO)c2c1	inactive
O=C1CCC[C@@H]2CC(N3CCCCC3)C[C@@H]3CCN1[C@H]23 (stereo partly drawn)	inactive
COc1ccc(Nc2ncnc3sc(C)cc23)cc1	inactive
CN1CCN(CCCNC(=O)c2cc3c(=O)oc4ccccc4c3s2)CC1	inactive
Cc1ccccc1C(OCC(O)CN1CCCCC1CCO)c1ccccc1 (stereo not drawn)	inactive
Cc1cc(C)c(C#N)c(SCc2ccc3c(c2)OCO3)n1	-11.2 (active)
Cc1ccc2nc(NC(=O)C3CSC4(C)CCC(=O)N34)sc2c1 (stereo not drawn)	inactive
O=C(Oc1ccc(Br)cc1C(=S)N1CCOCC1)c1cccc([N+](=O)[O-])c1	-11.4 (active)
O=C1c2ccccc2C(Nc2ccc3c(c2)OCCO3)N1Cc1ccco1 (stereo not drawn)	inactive
Nc1nnc2c(C(F)(F)F)nc3ccccc3n12	inactive
COc1ccc(C(C)=O)cc1COc1ccc(Cl)c(C)c1	-10.4 (active)
O=C(c1c(F)cccc1Cl)N1CCN(c2ccccn2)CC1	inactive
N[C@@H](Cc1ccccc1)C(=O)N1CCC(C(=O)NCC(=O)Nc2ccc(F)cc2)CC1	inactive
COc1ccc(OC)c(C(c2nnnn2C(C)(C)C)N2CCc3ccccc3C2)c1 (stereo not drawn)	inactive
COc1ccc(CNC(=O)C2CCC(CNc3c(N4CCOCC4)c(=O)c3=O)CC2)cc1 (stereo not drawn)	inactive
O=C(O)c1ccc(NN=CC2=C(N3CCOCC3)/C(=C/c3ccccc3)CC2)cc1	-9.13 (active)
Cc1ccc(NC(=O)Nc2cc(-c3ccccc3)nn2C)cc1Cl	inactive
COc1cc(/C=N/N2CCN(c3ccccc3)CC2)ccc1OC(C)=O	inactive
O=C(Oc1ccccc1C(=S)N1CCCCC1)c1cc([N+](=O)[O-])cc([N+](=O)[O-])c1	inactive
CC(=O)C1=C(C)NC(C)=C(C(C)=O)C1c1cn(-c2ccccc2)nc1-c1cccs1	inactive
CC1(C)Cc2c(sc(NC(=O)C(=O)N3CCOCC3)c2C#N)CO1	inactive
NC(=O)C1CCN(C(=O)CC2C(=O)NCCN2Cc2cccc(Oc3ccccc3)c2)CC1 (stereo not drawn)	inactive

SMILES	B-score
COc1ccccc1NC(=O)CCC(=O)N1CC(C)Oc2ccc(C)cc21 (stereo not drawn)	inactive
O=C(c1cc(-c2ccc(O)cc2)on1)N1CCCc2ccccc21	-9.08 (active)
CCCN1Cc2cccc(C(=O)Nc3ccc(S(=O)(=O)N4CCCCCC4)cc3)c2C1=O	inactive
Clc1ccc(CSc2nnc(/C=C/c3ccccc3)o2)c(Cl)c1	inactive
Cc1ccc(CN(C)Cc2cc(=O)oc3cc(C)c(Cl)cc23)cc1	inactive
CC(=O)Nc1ccc(NC(=O)C(C)OC(=O)c2ccccc2C(=O)c2ccc(Cl)c([N+](=O)[O-])c2)cc1 (stereo not drawn)	inactive
CCOC(=O)[C@@H]1[C@H]2COc3ccc(Br)cc3[C@H]2N2C(=O)N(c3ccc(C)cc3)C(=O)[C@@]12C	inactive
Cc1cccc2c1-c1sc(C(=O)NCCCN3CCc4ccccc4C3)cc1CO2	-9.55 (active)
COc1ccc(Cl)cc1NC(=O)CN(C)C(=O)c1cc(-c2cccs2)nn1-c1ccccc1	inactive
O=C1c2ccccc2C(O)N1Cc1ccccc1Cl (stereo not drawn)	inactive
Cc1cc(C)nc(-n2nc(C)cc2NC(=O)c2ccc(F)cc2F)n1	inactive
CC(C)c1cc(C(=O)N/N=C/c2ccoc2)c(O)c(C(C)C)c1	-10.5 (active)
COc1ccc(NC(=O)c2sc3nc(C)nc(N4CCN(c5ccccn5)CC4)c3c2C)c(OC)c1	inactive
COc1ccccc1NC(=O)CN(c1ccccc1OC)S(=O)(=O)c1ccccc1	inactive
Cc1cccc(-c2nc3ccc(C(=O)NCCN4CCN(C)CC4)cc3nc2-c2cccc(C)c2)c1	-9.46 (active)
O=C(NCc1cn2ccsc2n1)Nc1cccc(Cl)c1	inactive
Cc1cc(=O)oc2c(C)c(OC(C)C(=O)NC3CCN(Cc4ccccc4)CC3)ccc12 (stereo not drawn)	inactive
Cc1ccc(SCC(=O)Nc2nncs2)cc1	inactive
CCN(c1ccccc1)S(=O)(=O)c1ccc(OCC(=O)N2CCCC2)cc1	inactive
CCOC(=O)N1CCN(Cc2nc3cc(NC(=O)CC)ccc3n2CC)CC1	inactive
O=C(COc1ccccc1F)Nc1nc(-c2ccccn2)cs1	inactive
CCOc1ccc(CN(Cc2ccco2)C(c2cccs2)c2nnnn2C(C)(C)C)cc1 (stereo not drawn)	-10.5 (active)

SMILES	B-score
O=C1OC(Oc2ccc(Br)cc2)(c2ccccc2)c2ccccc21 (stereo not drawn)	-10.1 (active)
NS(=O)(=O)c1ccc(NC(=O)/C=C/c2ccccc2Cl)cc1	inactive
O=C(Nc1cc(=O)[nH]c2ncnn12)c1ccccc1Cl	inactive
CSc1cccc(NC(=S)N(C(C)C)C(C)c2ccccn2)c1 (stereo not drawn)	-10.1 (active)
O=C(COC(=O)Cc1ccccc1F)NCCc1ccccc1	inactive
CCOc1ccc(NS(=O)(=O)c2cc(C)c(C)cc2C)cc1	inactive
O=C(CCl)N(Cc1cccc([N+](=O)[O-])c1)c1cccc(Cl)c1	inactive
CCCCC(NC(=O)c1cccc(Br)c1)C(=O)O (stereo not drawn)	inactive
c1ccc2c(NCC3CCCO3)nc(-c3ccncc3)nc2c1 (stereo not drawn)	inactive
COc1cccc(CNc2nc(C(F)(F)F)nc3ccccc23)c1	-9.39 (active)
O=S(=O)(NC1CCCCC1N1CCCCC1)c1ccc(Cl)cc1 (stereo not drawn)	inactive
CC(Oc1cccc(NC(=O)c2cccs2)c1)C(=O)c1ccccc1 (stereo not drawn)	-11.3 (active)
C/C(=N/NC(=O)c1ccc(Br)o1)c1ccc(C)o1	inactive
CC(C(=O)NCC1CCCCC1)N(C)Cc1cccc(Cl)c1 (stereo not drawn)	-8.9 (active)
CCN(CC)C(=O)CN(c1cccc(OC)c1)S(=O)(=O)c1ccc(C)cc1	inactive
O=C(c1cc(-c2cccc(O)c2)on1)N1CCc2ccccc2C1	inactive
COc1ccc(-n2c(O)c(C=NCC(c3ccco3)N3CCCC3)c3ccccc3c2=O)cc1OC (stereo not drawn)	inactive
COc1ccccc1OCc1nnc(SCC(N)=O)n1-c1ccccc1	inactive
O=C(Cc1ccc(S(=O)(=O)N2CCOCC2)s1)NCCC(c1ccccc1)c1ccccc1	inactive
CCOC(=O)C1CCCN(C(=O)C2CCN(S(=O)(=O)c3ccc(Cl)c(C(F)(F)F)c3)CC2)C1 (stereo not drawn)	inactive
CCc1cccc(NC(=O)C2CCCN(S(=O)(=O)c3ccc4[nH]c(=O)ccc4c3)C2)c1 (stereo not drawn)	inactive
CCOC(=O)CNC(=O)CSc1ccc2nnc(-c3cccnc3)n2n1	inactive

SMILES	B-score
Cc1cccc(N(C(=O)Cc2cccs2)C(C(=O)NC2CCCC2)c2ccsc2)c1 (stereo not drawn)	inactive
Cc1c(NS(=O)(=O)c2ccc(NC3CCCC3)c([N+](=O)[O-])c2)c(=O)n(-c2ccccc2)n1C	inactive
COc1ccccc1N1CCN(c2nc(C)cc(=O)[nH]2)CC1	inactive
COC(=O)c1ccc(C)c(NC(=O)C2CC(=O)N(C3CCCC(C)C3C)C2)c1 (stereo not drawn)	inactive
COc1ccc2c3c(c(=O)oc2c1OCC(=O)C(C)(C)C)CCCC3	inactive
COc1ccc(Cl)cc1NC(=O)NC(C)C(C)(C)C (stereo not drawn)	inactive
O=C(Nc1ccc(Cl)cn1)c1ccc2c(c1)OCCO2	inactive
Cc1cc(Br)ccc1NC(=O)c1cnc(N2CCN(c3ccccn3)CC2)c2ccccc12	inactive
COc1ccccc1N1CCC(N2CCN(CC(C)(C)C)C(CCO)C2)CC1 (stereo not drawn)	inactive
Cc1ccc(Cl)cc1NC(=O)CN1CCN(S(=O)(=O)N2CCOCC2)CC1	inactive
COc1ccccc1Oc1ccc(N2CC(C(=O)OCC(=O)c3ccc(F)cc3)CC2=O)cc1 (stereo not drawn)	inactive
Cc1ccc(O)c(CNc2nc3ccccc3[nH]2)c1	inactive
Cc1cc(OCC(=O)Nc2c(C)n(C)n(-c3ccccc3)c2=O)ccc1[N+](=O)[O-]	inactive
Cc1c(C(=O)NCC2CCCO2)sc2nc(-c3ccccc3)cn12 (stereo not drawn)	inactive
O=C(COc1ccc2c(C(F)(F)F)cc(=O)oc2c1)Nc1ccc2c(c1)OCCO2	inactive
O=C(NCCc1ccccc1)c1cccc(NC(=O)c2ccccc2)c1	inactive
CC1CCN(C(=O)/C(=C\c2ccccc2F)NC(=O)c2ccccc2)CC1	inactive
CC(Sc1nc2ccccc2c(=O)n1Cc1ccco1)C(=O)c1ccccc1 (stereo not drawn)	-8.93 (active)
CN1CCc2ccccc2C1Cc1ccccc1NC(=O)c1sc2ccccc2c1Cl (stereo not drawn)	-9.31 (active)
Cc1cc2oc(=O)cc(CN(C)Cc3ccc(OC(F)F)cc3)c2cc1Cl	-10.4 (active)
CC1CC(C)CN(c2ccc(S(=O)(=O)N3CCOCC3)cc2)C1 (stereo not drawn)	inactive
c1n[nH]c(NCc2ccc3c(c2)OCO3)n1	inactive

SMILES	B-score
Cc1ccc(S(=O)(=O)N2CCN(CC(=O)N/N=C/c3ccc(Br)s3)CC2)cc1	inactive
c1ccc(-c2cc(N3CCCCC3)c3ccccc3n2)cc1	inactive
COCCCNC(=O)CCc1nc2cccnc2n1Cc1ccc(OC)cc1	inactive
Cc1ccc(CSc2nsc(C)c2C#N)cc1	inactive
CCOC(=O)c1cccc(NC(=O)CN(c2ccc(C)cc2)S(=O)(=O)c2c(C)noc2C)c1	-8.84 (active)
COC(=O)c1ccc2c(=O)n(CCN3CCOCC3)c(SCC(=O)Nc3cccc(OC)c3)nc2c1	inactive
CC(C)N(C(=O)CN1CCN(S(=O)(=O)c2ccc(Br)s2)CC1)C(C)C	inactive
CC(C)[C@H](NC(=O)Nc1ccc(S(N)(=O)=O)cc1)C(=O)O	inactive
CCc1cc(C(N)=O)c(NC(=O)c2ccc(OC)cc2)s1	inactive
COc1ccccc1N1CCN(/N=C\C(Br)=C\c2ccccc2)CC1	-9.41 (active)
Clc1cccc(-c2nc(NCC3CCCO3)c3ccccc3n2)c1 (stereo not drawn)	-10.2 (active)
CCOc1ccc(NC(=O)c2ccccc2NS(C)(=O)=O)cc1	inactive
CC(=O)N1CCCc2cc(S(=O)(=O)CCC(=O)N3CCN(c4ccccc4)CC3)ccc21	inactive
O=c1oc2c(CN3CCCCC3)c(O)ccc2c2c1CCCCC2	inactive
Cc1c(S(=O)(=O)NC(C)c2ccccc2)c(=O)n(C)c(=O)n1C (stereo not drawn)	inactive
CCCCc1nc2ccccc2c(NC(=O)CN2CCN(C)CC2)c1CCC	inactive
Cc1ccc(NC(=O)c2cc([N+](=O)[O-])ccc2Cl)c(O)c1	-10.1 (active)
CS(=O)(=O)Nc1ccccc1N=C(c1ccccc1)c1ccccc1	inactive
CC(=O)Nc1ccccc1OC(C)C(=O)N1CCC(C)CC1 (stereo not drawn)	inactive
CN(C)CCCN1C(=O)CSC1c1ccc([N+](=O)[O-])cc1 (stereo not drawn)	inactive
